# In all, about 140,000 sequences were measured (“enrichment ratio after two sorts for PhoP signalling”: median about 0, highest 2% from about 11 on). What follows is part of a selection rich in the highest values, with near analogues and random picks from the rest.
# B1: PhoQ; a variant is named by its letters at X, in order, P23837 (parent)
# chain: MKKLLRLFFPLSLRVRFLLATAAVVLVLSLAYGMVALIGYSVSFDKTTFRLLRGESNLFYTLAKWENNKLHVELPENIDKQSPTMTLIYDENGQLLWAQRDVPWLMKMIQPDWLKSNGFHEIEADVNDTSLLLSGDHSIQQQLQEVREDDDDAEMTHSVAVNVYPATSRMPKLTIVVVDTIPVELKSSYMVWSWFIYVLSANLLLVIPLLWVAAWWSLRPIEALAKEVRELEEHNRELLNPATTRELTSLVRNLNRLLKSERERYDKYRTTLTDLTHSLKTPLXXLQXXLRSLRSEKMSVSDAEPVMLEQISRISQQIGYYLHRASMRGGTLLSRELHPVAPLLDNLTSALNKVYQRKGVNISLDISPEISFVGEQNDFVEVMGNVLDNACKYCLEFVEISARQTDEHLYIVVEDDGPGIPLSKREVIFDRGQRVDTLRPGQGVGLAVAREITEQYEGKIVAGESMLGGARMEVIFGRQHSAPKDE
# Variants of: B1
# Assay: enrichment ratio after two sorts for PhoP signalling (ratio (wild type AVST 3.29)); higher = more functional
# Conditions: with PhoP (E. coli)
row,Variant,enrichment ratio
1,TSES,2.55
2,SFWK,≤ 0.25
3,AMIT,≤ 0.25
4,NCDK,≤ 0.25
5,DMRV,≤ 0.25
6,EDCW,≤ 0.25
7,MMNP,≤ 0.25
8,DYLI,≤ 0.25
9,GGIM,13.9
10,GNIM,13.4
11,GVIM,19.3
12,YHIM,≤ 0.25
13,FMTM,≤ 0.25
14,GIIM,1.99
15,MATM,22.6
16,GTIM,2.86
17,GVWM,≤ 0.25
18,MAPM,≤ 0.25
19,NVIM,≤ 0.25
20,NIIM,≤ 0.25
21,VKAK,≤ 0.25
22,HKPF,≤ 0.25
23,EDLF,≤ 0.25
24,GLPS,≤ 0.25
25,PYPA,≤ 0.25
26,KRQM,≤ 0.25

row,Variant,enrichment ratio
1,HDQM,≤ 0.25
2,YYGF,≤ 0.25
3,YSDV,≤ 0.25
4,VFWT,≤ 0.25
5,FQSM,≤ 0.25
6,MQSM,8.88
7,GVSM,0.841
8,GQSM,20.5
9,MVSM,12.3
10,GYSM,≤ 0.25
11,MVTM,3.98
12,FVSM,≤ 0.25
13,MASM,16.9
14,MVHF,0.626
15,MRSM,≤ 0.25
16,MESM,19
17,LDIM,≤ 0.25
18,MSCN,1.97
19,THNV,≤ 0.25
20,ILTF,0.323
21,GVMY,≤ 0.25
22,KDHR,≤ 0.25
23,NESM,≤ 0.25
24,GSQM,≤ 0.25
25,TESM,30
26,QESF,≤ 0.25

row,Variant,enrichment ratio
1,TESF,11.5
2,GEHF,≤ 0.25
3,GSSM,11.2
4,GESF,0.55
5,NESF,≤ 0.25
6,GESM,17.3
7,QESM,5.67
8,GSSF,0.449
9,TLHH,≤ 0.25
10,FQMV,0.463
11,MHQA,≤ 0.25
12,NHWK,≤ 0.25
13,ITGV,≤ 0.25
14,KASM,≤ 0.25
15,NASM,≤ 0.25
16,TASM,13.4
17,AEWF,≤ 0.25
18,WRRW,≤ 0.25
19,SHND,≤ 0.25
20,MKND,≤ 0.25
21,THND,29.6
22,AKND,≤ 0.25
23,TKND,12.6
24,NHND,≤ 0.25
25,DRLD,≤ 0.25

# From a collection of fitness landscapes (doi:10.1126/science.1257360)
